In all, about 1,400 compounds went through this assay and about 560 (40%) were called active.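 How the source made its calls: active means mean inhibition over duplicate tests at 10 µM above 50%; inactive means the rest.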 The set was probably picked from earlier hits. Some of the results follow.
Experiment: ASC/caspase-1 reporter retest in S. cerevisiae at one dose, specificity check for NALP1 project (AID 488857)
Settings: S. cerevisiae ASC/Caspase-1, beta-galactosidase luminescence, 24 h; at 10 µM; stronger effect = higher value

| SMILES | inhibition |
| --- | --- |
| CCCCNC(=O)Nc1cc(C)on1 | 27.1% (inactive) |
| COc1ccc(Nc2ccnc(Nc3ccc(OC)cc3)n2)cc1 | 64.2% (active) |
| Cc1[nH]n(-c2ccccc2)c(=O)c1C(C[N+](=O)[O-])c1ccc(Cl)cc1 (stereo not drawn) | 87.4% (active) |
| CCCSc1nnc(C(C)C)n1N | 26.2% (inactive) |
| CC1=C(C)/C(=N\OS(=O)(=O)c2ccc(C)cc2)C=CC1=O | 92.7% (active) |
| c1cc2c3c(cccc3c1)NC1(CCCCCC1)N2 | 19.9% (inactive) |
| Cc1cc(N2C(=O)C=CC2=O)c([N+](=O)[O-])cc1C | 3% (inactive) |
| CCOC(=O)C1CCCCN1Cc1ccc(F)c(Br)c1 (stereo not drawn) | 40.2% (inactive) |
| Cc1cc(=O)oc2cc(OCC(=O)N3CCN(C(=O)c4ccco4)CC3)ccc12 | 30.7% (inactive) |
| CCOC(=O)c1ccc(NC(=O)CSc2nnc(CNc3ccc(C)cc3)n2C)cc1 | 31.4% (inactive) |
| N#CC(C#N)=c1ccc2c(c1)N1C3=C(CCCC3)CC3CCCCC31N=2 (stereo not drawn) | 8.35% (inactive) |
| COc1ccc(-c2cc(-c3cc(OC)ccc3O)[nH]n2)cc1 | 57.5% (active) |
| Cn1cnc([N+](=O)[O-])c1S(=O)(=O)c1ccc(Cl)cc1 | 13.2% (inactive) |
| N#CC1(C#N)CC(C=O)=C(N)C1(C#N)CC(=O)C12CC3CC(CC(C3)C1)C2 (stereo not drawn) | 35.1% (inactive) |
| O=C1c2ccccc2C(=O)c2cc(NC(=O)C3CC3)ccc21 | 51.6% (active) |
| c1ccc(CC2CCN(c3nnnn3-c3ccccc3)CC2)cc1 | 39.6% (inactive) |
| O=C(Nc1cccc(F)c1)c1ccc(CSc2ccccc2)o1 | 37.5% (inactive) |
| O=C(CCN1CCc2ccccc2C(c2ccccc2)C1)c1ccc2c(c1)OCCO2 (stereo not drawn) | 24.4% (inactive) |
| COC(=O)C1=C(C)NC(C)=C(C(=O)OC)C1c1ccc(OC(=O)c2oc3ccccc3c2C)c(OC)c1 | 25.6% (inactive) |
| CCOC(=O)C(=CNNc1ccsc1C(=O)OC)C(=O)OCC | 41% (inactive) |
| COC(=O)c1ccccc1NC(=O)N1CCN(C/C=C/c2ccccc2)CC1 | 42.6% (inactive) |
| CCc1ccc(OCCCC(=O)Nc2cccc(C(=O)O)c2)cc1 | 39.6% (inactive) |
| C=CCNCCOCCSc1ccc(Cl)cc1 | 42.4% (inactive) |
| CCOc1nc(-c2ccccc2Cl)ccc1C#N | 45.4% (inactive) |
| CN(C=[N+](C)C)c1cccc2c1C(=O)c1ccccc1C2=O | 42.7% (inactive) |
| O=C(c1ccccc1-c1ccccc1)N1CCN(c2ccccn2)CC1 | 35.6% (inactive) |

| SMILES | inhibition |
| --- | --- |
| O=C(CCc1nc2ccccc2s1)Nc1ccccc1 | 80.2% (active) |
| Cc1sc2ncnc(N/N=C/c3ccccc3O)c2c1C | 58.4% (active) |
| CCOC(=O)c1c(C)[nH]c(C)c1C(=O)COC(=O)c1cc2ccccc2cc1O | 55.5% (active) |
| CCN(CC)S(=O)(=O)c1ccc2[nH]c(=O)cc(C(=O)Nc3ccc(C)c(S(=O)(=O)N(CC)CC)c3)c2c1 | 25.1% (inactive) |
| Clc1ccc(SCCCCN2CCOCC2)cc1 | 36.5% (inactive) |
| COc1cc2c(cc1NC(=S)Nc1ccccc1C)oc1ccccc12 | 45.5% (inactive) |
| CSCCNC(C)=O | 17% (inactive) |
| COc1ccccc1OCC(=O)NCCSCc1ccc(Cl)cc1 | 64.2% (active) |
| CC(=O)/C=C/n1c(=S)oc2ccccc21 | 23.2% (inactive) |
| O=C(CCl)NC(=O)NC12CC3CC(CC(C3)C1)C2 | 59.9% (active) |
| CCOc1ccccc1N/C=C(\C#N)c1nc2ccccc2n1C | 26.1% (inactive) |
| O=C(Nc1ccc(-c2nc3ccccc3s2)cc1)C1=COCCO1 | 55.6% (active) |
| Cc1cccc2sc(N(CCCN(C)C)C(=O)c3sc4ccccc4c3Cl)nc12 | 63.2% (active) |
| C(=C\c1nc(N2CCCC2)c2ccccc2n1)/c1ccccc1 | 91.5% (active) |
| O=C(Nc1ccc(F)cc1)c1cccnc1N1CCCCC1 | 43.2% (inactive) |
| O=C(N/N=C\c1cccc([N+](=O)[O-])c1O)C1COc2ccccc2O1 (stereo not drawn) | 81.3% (active) |
| COc1cc(/C=C2/CCc3ccccc3C2=O)cc(OC)c1OC | 69.8% (active) |
| COc1ccc(CNCC(O)(c2ccccc2)c2ccc(Cl)cc2)cc1 (stereo not drawn) | 60% (active) |
| CSc1ccc(S(=O)(=O)NCc2ccc(C)cc2)cc1 | 56% (active) |
| CCOc1ccccc1C1CC(=O)NC(SCC(=O)Nc2nccs2)=C1C#N (stereo not drawn) | 10.7% (inactive) |
| CCC(=O)Nc1cccc(-c2nc3ccccc3o2)c1 | 78.7% (active) |
| NC(=O)c1ncc(C(F)(F)F)cc1Oc1ccc(C(F)(F)F)cc1 | 42.5% (inactive) |
| CCOC(=O)COc1ccccc1/C=C\[N+](=O)[O-] | 101% (active) |
| CC(CCc1ccccc1)NC(=O)c1cc2sccc2n1C (stereo not drawn) | 52% (active) |
| Brc1cccc(OCCN2CCCCC2)c1 | 49.1% (inactive) |
| O=CC1=C(c2ccccc2)Oc2ccccc2O1 | 93.3% (active) |

| SMILES | inhibition |
| --- | --- |
| Cc1ccc2oc(-c3ccc(NC(=O)c4cccnc4)cc3)nc2c1 | 46.7% (inactive) |
| CN1CCN(S(=O)(=O)c2ccc(Br)c3nsnc23)CC1 | 45.2% (inactive) |
| CN(C)C(CNC(=O)CCCOc1ccccc1)c1ccco1 (stereo not drawn) | 39.1% (inactive) |
| CCSc1nnc(NC(=O)c2ccc(C)o2)s1 | 59.5% (active) |
| Cc1cc(N/N=C/c2ccccc2)nc(NCc2ccccc2)n1 | 68.2% (active) |
| COc1cccc(CN2CCC(C(=O)N3CCN(c4ccccc4F)CC3)CC2)c1OC | 32.3% (inactive) |
| Cn1ncc(S(=O)(=O)Cc2ccccc2)c(Cl)c1=O | 39.1% (inactive) |
| O=C(CC(O)(C(F)(F)F)C(F)(F)F)Nc1ccc(Cl)c(Cl)c1 | 97% (active) |
| Cc1cccc(N2Cc3ccccc3C2=NC(=O)c2ccc(Cl)nc2)c1 | 28.3% (inactive) |
| CC(C)c1ccc(NCCC(=O)c2cccs2)cc1 | 42% (inactive) |
| COC(=O)/C(=N/Nc1ccc(C)cc1)N1CCCc2ccccc21 | 40.6% (inactive) |
| Brc1ccc(C=Nc2ccc(Nc3ccccc3)cc2)s1 | 56.1% (active) |
| CCC(=O)c1ccc(OCC(O)CN2CCN(c3cccc(C(F)(F)F)c3)CC2)cc1 (stereo not drawn) | 65.7% (active) |
| COc1ccccc1NS(=O)(=O)c1ccc(NC(=O)Cc2cccs2)cc1 | 33.9% (inactive) |
| O=C(/C=C/c1ccccn1)c1ccc(Br)cc1O | 85.5% (active) |
| O=C(c1ccccc1)c1c2c(cc3sc4ccccc4[n+]13)-c1cccc3cccc-2c13 | 46.8% (inactive) |
| O=[N+]([O-])c1ccc(/C=N/NS(=O)(=O)c2ccc(Cl)cc2)o1 | 23.6% (inactive) |
| O=C(NCc1cccs1)c1csc2ccccc12 | 57.2% (active) |
| Cc1cc(Br)ccc1OCCCCN1CCC(C)CC1 | 60.4% (active) |
| CCOC(=O)C1C(=O)Oc2ccc3ccccc3c2C1C1CCOC1=O (stereo not drawn) | 32.4% (inactive) |
| CCOC(=O)C1=C(O)c2ccccc2C(=O)/C1=C\c1ccc(C)cc1 | 24.1% (inactive) |
| Cc1ccc(NC(=O)N2CCc3ccccc3C2)cc1 | 69.2% (active) |
| O=S(=O)(CC12C3C4C5C1C2C(Br)(C43)C51OCCO1)c1ccccc1 (stereo not drawn) | 38.5% (inactive) |
| Cc1cccc(/C=N/n2c(-c3cc(-c4ccccc4)n[nH]3)n[nH]c2=S)c1 | 53.3% (active) |
| CC(=O)N1CC[n+]2c(-c3ccc(Cl)cc3Cl)csc21 | 23.9% (inactive) |
| N=c1n(CC(=O)c2ccc([N+](=O)[O-])cc2)c2ccccc2n1Cc1ccccc1Cl | 28.8% (inactive) |

| SMILES | inhibition |
| --- | --- |
| COCCN(CCOC)c1ncnc2c1cnn2-c1ccc(Cl)cc1 | 69.3% (active) |
| COc1cccc(OCc2ccc(C(=O)NCC3CCCO3)cc2)c1 (stereo not drawn) | 48.8% (inactive) |
| Cc1nnc(-c2ccccc2)o1 | 39.7% (inactive) |
| CC(C)(C)c1nnc(N/N=C/c2cc(Br)ccc2O)n(N)c1=O | 86.8% (active) |
| CC(NCCC(c1ccccc1)c1ccccc1)c1ccccc1 (stereo not drawn) | 50.4% (active) |
| CCC(C)(C)NCC(=O)Nc1ccc(OC(F)(F)F)cc1 | 27.4% (inactive) |
| CN1/C(=C\C(=O)Nc2ccc(Cl)cc2)C(C)(C)c2ccccc21 | 41.8% (inactive) |
| CCc1ccc(C(=O)NC(CC(C)C)C(=O)O)cc1 (stereo not drawn) | 46.8% (inactive) |
| COc1cccc(F)c1C(C[N+](=O)[O-])c1c(N)n(C)c(=O)n(C)c1=O (stereo not drawn) | 97.7% (active) |
| CCCNC(=O)c1cc2c3ccccc3n(C)c2s1 | 74.2% (active) |
| CCN(C(=O)c1ccco1)c1nnc(-c2ccc(OC)cc2)s1 | 51% (active) |
| CCCNC(=O)c1nnsc1S(=O)c1ccc(Cl)cc1 (stereo not drawn) | 96.7% (active) |
| CCCOc1ccc(C(=O)NC(C)C(=O)O)cc1 (stereo not drawn) | 40.4% (inactive) |
| COc1ccc(C(=O)NC(=S)Nc2ccccc2N2CCCCC2)cc1[N+](=O)[O-] | 68% (active) |
| CC1(C)Cc2c(c(N3CCOCC3)nc3sc4c(NCCN5CCOCC5)nnnc4c23)CS1 | 37.6% (inactive) |
| O=C(NC(=S)Nc1cccnc1)c1cc2ccccc2o1 | 69.7% (active) |
| N#Cc1ccc(NC(=O)Nc2ccc(Cl)cc2)cc1 | 96.4% (active) |
| CCCCNC1CCS(=O)(=O)C1 (stereo not drawn) | 37.9% (inactive) |
| CCN1c2ccccc2-c2nc3ccccc3n2C1c1cccs1 (stereo not drawn) | 63.7% (active) |
| CC(C)CC(=O)N1CCN(c2ccc([N+](=O)[O-])cc2Cl)CC1 | 39.9% (inactive) |
| O=C(NCCCc1ccccc1)c1ccccc1O | 47.4% (inactive) |
| COc1ccc(CN2CC(C(=O)NCCN3CCN(c4ccccc4F)CC3)CC2=O)cc1 (stereo not drawn) | 29.6% (inactive) |
| c1ccc2sc(Sc3ncnc4sccc34)nc2c1 | 44.6% (inactive) |
| CC(C)(C)c1cc(C(=O)O)n[nH]1 | -9.25% (inactive) |
| CN1CCN(C(=O)CSc2nc3c(c(=O)n(C)c(=O)n3C)n2C)CC1 | 31.1% (inactive) |
